# Measured values reported in PubChem BioAssay (NCI).
# Compounds without any hit were thinned out: in the full panel of roughly 79,000, 15% have a hit. Calls of active or inactive are those of the source. No stated cut-off is given here; in the data, active means growth inhibition above about 70%; inactive means the rest.
# Experiment: NCI Yeast Anticancer Drug Screen. Data for the cln2 rad14 strain (AID 165);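 further: 0% = growth equal to vehicle treated cultures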
# Conditions: S. cerevisiae cln2 rad14 strain, at 50.0 µM, hits give high values
# Method in brief: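 The screen exposed genetically defined yeast (cln2 rad14) to test compounds and scored growth inhibition relative to vehicle-treated controls.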
row,Structure (SMILES),growth inhibition
1,O=[N+]([O-])c1c(F)cc(F)cc1F,-19.9% (inactive)
2,O=C1c2ccccc2-c2nnc(-c3ccc(Cl)cc3)cc21,-16.9% (inactive)
3,CN(C)S(=O)(=O)C1(c2ccccc2)CCCC1,-1.5% (inactive)
4,Clc1ccc2c(NCCCCN=Cc3ccccc3)ccnc2c1,-10.4% (inactive)
5,Cc1nnc(-c2cn(C3OC(CO)C(O)C3O)c3ncnc(N)c23)nc1C (stereo unspecified),0% (inactive)
6,O=C(O)Cc1ccc(OCCCCCOc2ccc(CC(=O)O)cc2)cc1,-49.9% (inactive)
7,CC(C)NCC(=O)CCCBr,-23.1% (inactive)
8,Nc1ccc(C(=O)O)c([N+](=O)[O-])c1,-30.9% (inactive)
9,Cc1ccccc1CN,1.05% (inactive)
10,CCNC(=O)CCP(=O)(CCC(=O)NCC)CCC(=O)NCC,-4.35% (inactive)
11,C1=COC(C=Nc2ccccc2)CC1 (stereo unspecified),-18.2% (inactive)

# Experiment: NCI Yeast Anticancer Drug Screen. Data for the bub3 strain (AID 167)
# Conditions: S. cerevisiae bub3 mutant strain, at 50.0 µM, hits give high values
# Method in brief: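 Yeast carrying a defined mutation is treated with each compound, and growth is compared with that of vehicle-exposed cells to give inhibition.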
row,Structure (SMILES),growth inhibition
1,Nc1ccc2ccccc2c1S(=O)(=O)O,-2.4% (inactive)
2,CCSCC1OC(n2cnc3c(=S)nc(N)[nH]c32)C(O)C1O (stereo unspecified),11.8% (inactive)
3,Cc1cc(Cc2cc(C)c(O)c(CN(C)C)c2)cc(CN(C)C)c1O,-6.1% (inactive)
4,Cc1cccc(N=Cc2ccc(N(CCC#N)S(=O)(=O)c3ccccc3)cc2C)c1,-10.9% (inactive)
5,CCOC(=O)C(CNCc1ccccc1)(c1ccccc1)c1ccccc1,9.95% (inactive)
6,N#CC(NC(=O)NCCCl)c1ccccc1 (stereo unspecified),11.4% (inactive)
7,C#CCCOC(=O)c1ccccc1OC(C)=O,7.15% (inactive)
8,CCOCCC(=O)OCCC(C)OC (stereo unspecified),-58.1% (inactive)
9,CC(C)C1CCC(C)(C(N)=O)C1 (stereo unspecified),-8.25% (inactive)
10,CC(=O)C1CCC2C3CCC4CC5(CCC4(C)C3C(=O)CC12C)NC(C(=O)O)CS5 (stereo unspecified),-0.6% (inactive)
11,COC(=O)NS(=O)(=O)C1=Cc2cccc3cccc1c23,6.35% (inactive)
12,CC(C)C1=C(Cc2ccccc2)C(=O)O/C1=C\c1ccc(O)c(Cl)c1,6.05% (inactive)
13,COc1cccc(-n2cnc3c(SC)ncnc32)c1,19.1% (inactive)
14,Cc1ccc(S(=O)(=O)OI(O)CC(F)(F)F)cc1,6.5% (inactive)
15,O=C1CCCS(=O)(=O)CCC1,0.9% (inactive)
16,CC(=O)Nc1ccc(/C=C/c2csnn2)cc1,-4.45% (inactive)
17,COc1cccc2c1C(CO)N1C(C#N)C3CC(C(=O)O)C(C1C2)N3C (stereo unspecified),8% (inactive)
18,O=C(O)c1ccc(CSc2ccccc2C(=O)O)cc1,-14.7% (inactive)
19,COc1ccc(CCNC(=O)CC(C)=O)cc1,-38% (inactive)
20,CO/C(Cc1cc(O)cc(O)c1)=N\N,7.85% (inactive)

row,Structure (SMILES),growth inhibition
1,CCCNc1nc(Cl)nc2c1cnn2C,14.4% (inactive)
2,NNC(=O)CCC(=O)NC1C2CC3CC(C2)CC1C3 (stereo unspecified),-10.7% (inactive)
3,COC(=O)CCSSCCC(=O)OC,-21.4% (inactive)
4,CC1=C(O)c2ccccc2C(=O)C1=O,12.8% (inactive)
5,Cc1cc2nc(CC(O)c3nc4cc(C)c(C)cc4[nH]3)[nH]c2cc1C (stereo unspecified),-4.9% (inactive)
6,C=Cc1c(C)c2cc3[nH]c(cc4nc(cc5nc(cc1[nH]2)C(C)=C5CCC(=O)OC)C(CCC(=O)OC)=C4C)c(C)c3C=C,-1.05% (inactive)
7,C=NNC(=O)c1ccncc1,12.8% (inactive)
8,Nc1nc2cc(COc3ccc(C(=O)O)cc3)ccc2nc1-c1ccccc1,-26.2% (inactive)
9,CC(=O)NC1C(=O)N(c2ccccc2)N=C1C (stereo unspecified),-6.5% (inactive)
10,O=[N+]([O-])c1c(F)cc(F)cc1F,2.55% (inactive)
11,O=C1c2ccccc2-c2nnc(-c3ccc(Cl)cc3)cc21,-24.2% (inactive)
12,CN(C)S(=O)(=O)C1(c2ccccc2)CCCC1,-7% (inactive)
13,Clc1ccc2c(NCCCCN=Cc3ccccc3)ccnc2c1,15.3% (inactive)
14,Cc1nnc(-c2cn(C3OC(CO)C(O)C3O)c3ncnc(N)c23)nc1C (stereo unspecified),-4.1% (inactive)
15,O=C(O)Cc1ccc(OCCCCCOc2ccc(CC(=O)O)cc2)cc1,-12% (inactive)
16,CC(C)NCC(=O)CCCBr,5.45% (inactive)
17,Nc1ccc(C(=O)O)c([N+](=O)[O-])c1,-11.7% (inactive)
18,Cc1ccccc1CN,18.3% (inactive)
19,CCNC(=O)CCP(=O)(CCC(=O)NCC)CCC(=O)NCC,-6.7% (inactive)
20,C1=COC(C=Nc2ccccc2)CC1 (stereo unspecified),15.8% (inactive)
